From PubChem BioAssay (NCI)
This is part of a sample that, as a whole, favours compounds with a hit. Of some 83,000 tested, about 20% had one in any assay.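 Method: cells in 96-well plates; compound added at one concentration; 48 h incubation; percent growth measured; values under 10 scored active.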 A number with no mark means an inactive call. Activity calls are given as the source filed them.

Columns and labels:
Test in all cases: NCI-60 one-dose screen, 48 h (100 = growth as untreated, 0 = no growth, -100 = all killed)
Details in all cases: 10 µM unless noted
SR leukemia = tested on: SR leukemia
RPMI-8226 leukemia = tested on: RPMI-8226 leukemia
OVCAR-8 ovarian = tested on: OVCAR-8 ovarian
OVCAR-5 ovarian = tested on: OVCAR-5 ovarian
SK-OV-3 ovarian = tested on: SK-OV-3 ovarian
HS 578T breast = tested on: HS 578T breast
NCI/ADR-RES ovarian = tested on: NCI/ADR-RES ovarian
OVCAR-4 ovarian = tested on: OVCAR-4 ovarian
IGROV1 ovarian = tested on: IGROV1 ovarian
OVCAR-3 ovarian = tested on: OVCAR-3 ovarian

Compound	growth (SR leukemia)	growth (RPMI-8226 leukemia)	growth (OVCAR-8 ovarian)	growth (OVCAR-5 ovarian)	growth (SK-OV-3 ovarian)	growth (HS 578T breast)	growth (NCI/ADR-RES ovarian)	growth (OVCAR-4 ovarian) [%]	growth (IGROV1 ovarian)	growth (OVCAR-3 ovarian)
O=[N+]([O-])c1cc(S(=O)(=O)c2ccc(F)c([N+](=O)[O-])c2)ccc1F	9.57% (active)	6.35% (active)	80.9%	122%	117%	80.6%	108%	–	–	–
CC(Cc1ccco1)C(=O)NC(N)=O (stereo unspecified)	100%	102%	101%	–	120%	109%	104%	108	108%	111%
COc1ccc(O)c(-c2cc(-c3ccc(Cl)cc3)c(C#N)c(=O)[nH]2)c1	33.5%	62.3%	68.3%	–	82.8%	58.7%	62.5%	74.4	78.5%	73.4%
O=S(=O)(NCCNc1cc(-c2cn(-c3ccccc3)nc2-c2cccc(O)c2)ccn1)c1ccc(Br)cc1	5.3% (active)	13%	25%	–	45.8%	24.8%	25.5%	40.7	49.6%	34.7%
COc1ccc(/C=C/C(=O)NCC(C)O)cc1 (stereo unspecified)	105%	105%	97.9%	–	87.8%	94.4%	106%	104	93.2%	103%
COc1cccc(-c2nn(-c3ccccc3)cc2-c2ccnc(NCCNS(=O)(=O)c3ccccc3)c2)c1	12.7%	19.1%	27.7%	–	43.3%	46.7%	23.3%	39.3	33.6%	42.6%
Nc1c(Cl)cc(N=Nc2ccccc2)cc1Cl	85.4%	89.9%	104%	31.5%	99%	94.8%	100%	–	12.5%	–
COc1cnc2c(c1)C(=O)c1c-2n(CCCNC(C)C)c(=O)c2cc([N+](=O)[O-])ccc12	-7.62% (active)	-25.1% (active)	-47.6% (active)	-46.6% (active)	-66.8% (active)	-31% (active)	-39.9% (active)	–	-56.4% (active)	-74.3% (active)
Cc1ccc(-c2nc([P+](c3ccccc3)(c3ccccc3)c3ccccc3)c(N3C[C@H]4C[C@H](C3)c3cccc(=O)n3C4)o2)cc1	87.9%	11.5%	86.6%	–	123%	94.4%	94.9%	77.3	46.4%	54%
O=C(N/N=C\c1ccccc1O)C1CC1	104%	107%	93.5%	117%	101%	–	92.8%	–	95%	102%
CC1(c2ccccc2)OC1C(=O)O (stereo unspecified)	101%	108%	107%	–	117%	109%	94.5%	112	96.8%	103%
CCOC(=O)c1ccc2c(c1)[n+](=O)c(C(=O)C1CCCS1)c(C(F)(F)F)n2[O-] (stereo unspecified)	-42.8% (active)	-45.3% (active)	-36.4% (active)	–	-97.6% (active)	-10.8% (active)	-70.4% (active)	–	-60.3% (active)	-96.6% (active)
Cc1ccnc2c(OCc3ccccc3)cccc12	101%	99.2%	–	93.1%	112%	92.2%	86.1%	72.2	87.5%	92.8%
O=c1c(CNc2ccc(S(=O)(=O)Nc3ncccn3)cc2)coc2ccccc12	100%	73.1%	–	96.3%	98.7%	102%	104%	104	95.2%	111%
